Key:
[1] = target: T1, Aspartate--tRNA(Asp/Asn) ligase (Mycobacterium tuberculosis (strain ATCC 25618 / H37Rv)) (UniProt P9WFW3); test: Assay for Asp RNA synthetase-1 from Mycobacterium tuberculosis; format: functional; parameters: scale not given: direction of the effect not stated beside the values; conditions: 30 µM; further: in the data most compounds retested in dose-response had high values
T1 sequence (whole entry): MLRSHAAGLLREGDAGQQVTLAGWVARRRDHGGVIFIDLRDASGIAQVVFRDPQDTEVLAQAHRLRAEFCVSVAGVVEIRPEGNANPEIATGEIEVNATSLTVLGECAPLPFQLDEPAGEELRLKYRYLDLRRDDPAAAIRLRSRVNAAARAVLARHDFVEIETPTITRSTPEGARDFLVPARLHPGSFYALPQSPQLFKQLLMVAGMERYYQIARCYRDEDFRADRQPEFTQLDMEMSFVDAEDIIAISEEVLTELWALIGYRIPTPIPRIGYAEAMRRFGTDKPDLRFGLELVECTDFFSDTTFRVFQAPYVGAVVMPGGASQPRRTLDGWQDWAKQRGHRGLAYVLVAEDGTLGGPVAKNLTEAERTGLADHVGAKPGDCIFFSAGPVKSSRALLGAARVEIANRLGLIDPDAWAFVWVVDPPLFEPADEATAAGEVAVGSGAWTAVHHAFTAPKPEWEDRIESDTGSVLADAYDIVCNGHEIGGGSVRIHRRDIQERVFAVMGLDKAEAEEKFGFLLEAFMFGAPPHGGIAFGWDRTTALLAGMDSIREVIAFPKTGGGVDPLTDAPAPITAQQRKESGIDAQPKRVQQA

[2] = target: Shiga toxin 2 (Escherichia coli O157:H7) (UniProt P09385+P09386); test: E. coli 0.157:H7 Shiga Toxin SOP - stx2 screening assay; format: functional; parameters: scale not given: direction of the effect not stated beside the values; conditions: 30 µM

Row | Compound | Percent Effect [1] [%] | Percent Effect [2] [%]
1 | COc1cc(C)ccc1OCCC(=O)N1CCCC1Cn1cccn1 (centres undefined) | 2 | 12.8
2 | CCc1noc(C2CCCCN2C(=O)c2ccoc2C)n1 (centres undefined) | -4.38 | -33.6
3 | O=C1CC(c2ccco2)c2sc(C(=O)O)c(-c3ccccc3)c2N1 (centres undefined) | 7.4 | 19
4 | c1cn2c(n1)CN(CC1CC1)CC(CN1CCOCC1)C2 (centres undefined) | 11.1 | -18
5 | Cc1cc(O)nc(C2CCCN(Cc3ccncc3)C2)n1 (centres undefined) | 1.35 | 11.8
6 | O=C(Cc1ccc(F)cc1)NCCNCC1CNc2ccnn2C1 (centres undefined) | -2.44 | -33.6
7 | CC(=O)N1CCC(C(=O)N(C)[C@@H]2CCC[C@@H](N3CCCC3)[C@@H]2O)CC1 | 1.35 | -6.16
8 | O=C(NCC1CC1)C1=NOC2(CCN(Cc3ccc4c(c3)OCO4)C2)C1 (centres undefined) | 2.18 | -49.8
9 | CC1c2ncc(CNC(=O)C3CC3)n2CCN1Cc1cnn(C)c1 (centres undefined) | 7.02 | -27.6
10 | CC(C)CC1SCC(=O)Nc2c1cnn2C(C)C (centres undefined) | 3.17 | -18.7
11 | CC(C)C(NC(=O)Cn1ccc(=O)n(C)c1=O)c1ccc(F)cc1 (centres undefined) | 4.7 | -13.7
12 | O=C(Cc1ccccc1F)N1CCN(C(=O)c2ccoc2)CC1 | 5.87 | -6.64
13 | CC(=O)Nc1ncc(S(=O)(=O)Nc2ccc(F)cc2F)s1 | 2.53 | -38.5
14 | Cc1cc(CN2CCc3nn(C)c(=O)cc3C2)on1 | 46.2 | 0.17
15 | Cc1ccc(C(=O)N(C)Cc2cscn2)c(=O)[nH]1 | 0.749 | 8.36
16 | Cc1ccn2cc(C(=O)N3CCCC3c3c(C)nn(C)c3C)nc2c1 (centres undefined) | -1.79 | -1.23
17 | O=C(c1ccc(C2CCCO2)s1)N1Cc2ccccc2C1 (centres undefined) | 0.948 | -61.8

Reference: ChEMBL document CHEMBL3988442, “University of Dundee, Small-Polar-MMV Screening Library” (2021)
